In ChEMBL document CHEMBL3988442, “University of Dundee, Small-Polar-MMV Screening Library” (2021) one finds Percent Effect data, which are given here for 5 molecules.

The target in the assay is Chromo domain-containing protein 1 (Saccharomyces cerevisiae (strain ATCC 204508 / S288c) (Baker's yeast)) (UniProt P32657). Put plainly: ScCHD-1 Enzyme Inhibition Assay. As to conditions: 30 µM. It is filed as functional. Set-up: scale not given: in the data most compounds retested in dose-response had high values.
Sequence of Chromo domain-containing protein 1 (Saccharomyces cerevisiae (strain ATCC 204508 / S288c) (Baker's yeast)) (P32657 whole entry, the tested form may be a part): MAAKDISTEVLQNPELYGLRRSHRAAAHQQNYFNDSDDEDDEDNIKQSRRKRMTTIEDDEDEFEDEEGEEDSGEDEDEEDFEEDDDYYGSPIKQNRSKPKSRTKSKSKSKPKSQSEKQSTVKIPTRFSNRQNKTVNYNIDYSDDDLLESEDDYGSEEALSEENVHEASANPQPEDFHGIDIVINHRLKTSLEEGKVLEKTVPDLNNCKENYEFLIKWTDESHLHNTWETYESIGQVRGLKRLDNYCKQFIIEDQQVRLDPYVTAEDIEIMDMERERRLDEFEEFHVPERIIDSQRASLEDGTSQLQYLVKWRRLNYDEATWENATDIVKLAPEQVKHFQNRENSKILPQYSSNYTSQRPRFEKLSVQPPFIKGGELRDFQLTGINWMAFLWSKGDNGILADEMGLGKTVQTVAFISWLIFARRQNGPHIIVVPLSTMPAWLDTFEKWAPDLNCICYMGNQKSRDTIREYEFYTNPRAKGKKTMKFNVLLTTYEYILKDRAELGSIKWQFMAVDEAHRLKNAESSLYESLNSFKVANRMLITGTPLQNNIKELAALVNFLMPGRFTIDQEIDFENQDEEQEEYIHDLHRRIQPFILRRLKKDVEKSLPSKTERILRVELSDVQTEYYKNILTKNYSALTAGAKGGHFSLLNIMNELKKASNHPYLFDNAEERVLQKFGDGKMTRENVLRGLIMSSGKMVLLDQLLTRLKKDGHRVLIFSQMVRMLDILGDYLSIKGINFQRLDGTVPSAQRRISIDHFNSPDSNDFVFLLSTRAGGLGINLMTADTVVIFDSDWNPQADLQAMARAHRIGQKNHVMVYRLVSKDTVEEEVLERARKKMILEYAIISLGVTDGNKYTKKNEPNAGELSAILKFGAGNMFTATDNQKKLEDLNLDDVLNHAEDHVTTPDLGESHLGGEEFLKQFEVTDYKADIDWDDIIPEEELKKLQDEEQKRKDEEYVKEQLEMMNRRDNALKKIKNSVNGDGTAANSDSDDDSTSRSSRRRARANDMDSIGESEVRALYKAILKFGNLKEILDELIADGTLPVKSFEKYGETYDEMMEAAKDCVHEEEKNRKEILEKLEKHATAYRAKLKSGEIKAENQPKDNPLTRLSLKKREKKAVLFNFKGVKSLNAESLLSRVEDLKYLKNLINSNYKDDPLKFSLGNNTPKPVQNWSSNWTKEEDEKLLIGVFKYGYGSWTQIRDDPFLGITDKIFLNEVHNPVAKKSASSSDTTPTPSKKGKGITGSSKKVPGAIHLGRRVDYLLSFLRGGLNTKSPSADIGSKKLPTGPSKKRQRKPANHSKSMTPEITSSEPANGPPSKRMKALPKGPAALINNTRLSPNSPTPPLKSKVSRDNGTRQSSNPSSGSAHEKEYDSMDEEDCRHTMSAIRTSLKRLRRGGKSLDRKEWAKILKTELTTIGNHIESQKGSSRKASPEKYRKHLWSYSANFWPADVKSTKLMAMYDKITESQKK
As to `CCN(Cc1cccc(Cl)c1)Cc1nc2c(cnn2C)c(=O)[nH]1`, the Percent Effect is -17.4%.
Then `CC(C)c1ccc(OCn2ccc(C(=O)N3CCCC3)n2)cc1`, with -6.24%; and `CCc1cc(NC2CCN(S(C)(=O)=O)CC2)n2nc(C)c(C)c2n1`, with -1.42%; and `COc1c(CNCC(c2cccc(F)c2)N(C)C)c(C(C)C)nn1C` (stereo not given), with -5.27%.
With `Cc1ccccc1C(=O)NCc1ccc(N2CCNC(=O)C2)c(F)c1` the figure was -2.41%.
